Laboratory results taken from PubChem BioAssay (EPA / NIEHS).
Values joined by “and” are separate entries in the source; they are usually repeats but may differ in a detail not shown here. Equal values may be shown once. Results filed as inconclusive are left out. Some structures have more than one record in an assay (separate samples or runs), and their calls can disagree. Active and inactive are the calls of the source. The calls were made as follows, unless noted: active = hit-call score of the fitted dose curve at least 0.9, where 1 is the maximum; inactive = score below 0.9.

Key:
[1] = target: Retinoic acid receptor RXR-alpha (Homo sapiens) (UniProt P19793); assay: OT_NURR1_NURR1RXRa_0480: Odyssey Thera (OT) 8-hour HEK293T Protein Complementation Assay for Nurr1/retinoid X receptor (RXR) (AID 2283385; active = hit-call score of the fitted dose curve at least 0.9, where 1 is the maximum)
Outline: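 Compounds are applied to HEK293T cells carrying Nurr1 and RXRα linked to reporter fragments. After 8 h, fluorescence intensity reports heterodimer formation, with DMSO as baseline.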

[2] = target: Retinoic acid receptor RXR-alpha (Homo sapiens) (UniProt P19793); assay: OT_NURR1_NURR1RXRa_1440: Odyssey Thera (OT) 24-hour HEK293T Protein Complementation Assay for Nurr1/retinoid X receptor (RXR) (AID 2283386; active = hit-call score of the fitted dose curve at least 0.9, where 1 is the maximum)
Outline: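 Measured as fluorescence from a reconstituted split reporter, this 24 h HEK293T complementation assay scores compound-induced gain of Nurr1/RXRα association relative to DMSO.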

[3] = target: Peroxisome proliferator-activated receptor gamma (Homo sapiens) (UniProt P37231); assay: OT_PPARg_PPARgSRC1_0480: Odyssey Thera (OT) 8-hour Protein-Complementation Assay for Peroxisome Proliferator-activated Receptor Gamma / SRC-1 Co-activator (AID 2283387; active = hit-call score of the fitted dose curve at least 0.9, where 1 is the maximum;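 also: nuclear to cytoplasmic split Venus YFP fluorescence ratio reporting PPARg SRC-1 interaction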)
Outline: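 Split-YFP (IFP1/IFP2) PPARg/SRC-1 reporter, HEK293T, 37 °C, 5% CO2; 8 h compound; formaldehyde fix + Draq5; high-content imaging, N/C ratio, ≥350 cells/image, positive direction vs DMSO.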

[4] = read-out: Tumor necrosis factor receptor superfamily member 6 (Homo sapiens) (UniProt P25445); assay: LTEA_HepaRG_FAS: Life Technologies and Expression Analysis (LTEA) Assay for Fas cell surface death receptor (FAS) using HepaRG (AID 2283447); settings: mRNA level, 48 h; actives raise or lower the signal
Outline: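 Differentiated HepaRG cells in serum-free induction medium were exposed 48 h to 8 half-log concentrations up to 100 uM in 0.5% DMSO, in duplicate. FAS mRNA was measured by qRT-PCR normalised to ACTB, GAPDH and POLR2A; bidirectional fit versus DMSO.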

[5] = read-out: Fatty acid synthase (Homo sapiens) (UniProt P49327); assay: LTEA_HepaRG_FASN: Life Technologies and Expression Analysis (LTEA) Assay for Fatty Acid Synthase (FASN) using HepaRG (AID 2283448); settings: mRNA level, 48 h; actives raise or lower the signal;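 as to AC50: differentiated human HepaRG liver cells in serum-free induction medium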
Outline: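 Transcript-level assay: HepaRG liver cells are treated for 48 h across an eight-point range topping at 100 uM, and FASN mRNA, normalized to three housekeeping genes, is compared with DMSO controls in both directions.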

[6] = read-out: Cyclin D2 (CCND2), CCND2 (gene 894); assay: LTEA_HepaRG_CCND2: Life Technologies and Expression Analysis (LTEA) Assay for Cyclin D2 (CCND2) using HepaRG (AID 2283449); settings: mRNA level, 48 h; actives raise or lower the signal;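 also: CCND2 transcript measured by TaqMan qRT-PCR and normalised to three housekeeping genes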
Outline: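 Chemicals in 0.5% DMSO, eight half-log concentrations from 100 uM top, were applied in duplicate for 48 h to human HepaRG cells in serum-free induction medium. CCND2 mRNA by TaqMan qRT-PCR, normalised to ACTB/GAPDH/POLR2A; bidirectional fit versus DMSO.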

[7] = read-out: Cyclin D1 (CCND1), CCND1 (gene 595); assay: LTEA_HepaRG_CCND1: Life Technologies and Expression Analysis (LTEA) Assay for Cyclin D1 (CCND1) using HepaRG (AID 2283451); settings: mRNA level, 48 h; actives raise or lower the signal;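 as to AC50: differentiated human HepaRG liver cells in serum-free induction medium; TaqMan qRT-PCR transcript level normalised to ACTB GAPDH and POLR2A housekeeping genes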
Outline: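 Human liver HepaRG line; 48 h dosing, 8 conc. ≤100 uM, 0.5% DMSO; TaqMan qRT-PCR mRNA, 3 housekeeping genes; bidirectional curve fit vs DMSO.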

[8] = read-out: catalase (CAT), CAT (gene 847); assay: LTEA_HepaRG_CAT: Life Technologies and Expression Analysis (LTEA) Assay for catalase (CAT) using HepaRG (AID 2283452); settings: mRNA level, 48 h; actives raise or lower the signal;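 as to AC50: TaqMan qRT-PCR signal normalized to ACTB GAPDH and POLR2A housekeeping genes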
Outline: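 HepaRG cells in serum-free induction medium, 0.5% DMSO vehicle, exposed 48 h in duplicate over 8 half-log concentrations from 100 uM. CAT mRNA measured by qRT-PCR, normalized to ACTB, GAPDH, POLR2A; bidirectional fit versus DMSO.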

[9] = target: Peroxisome proliferator-activated receptor gamma (Homo sapiens) (UniProt P37231); assay: OT_PPARg_PPARgSRC1_1440: Odyssey Thera (OT) 24-hour Protein-Complementation Assay for Peroxisome Proliferator-activated Receptor Gamma/ SRC-1 Co-activator (AID 2283388; active = hit-call score of the fitted dose curve at least 0.9, where 1 is the maximum;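 also: nuclear to cytoplasmic ratio of reconstituted Venus YFP fluorescence in fixed imaged cells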)
Outline: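 Transient HEK293T, YFP fragments 1-158/159-239 (mutant IFP1/IFP2) fused to PPARg/SRC-1; 24 h dosing; fix 4% formaldehyde, Draq5; Opera imaging 488/635 nm; N/C ratio, gain vs DMSO.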

[10] = read-out: Cyclin Dependent Kinase Inhibitor 1A (CDKN1A), CDKN1A (gene 1026); assay: LTEA_HepaRG_CDKN1A: Life Technologies and Expression Analysis (LTEA) Assay for Cyclin Dependent Kinase Inhibitor 1A (CDKN1A) using HepaRG (AID 2283450); settings: mRNA level, 48 h; actives raise or lower the signal
Outline: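 Cryopreserved HepaRG cells were plated and cultured 48 h, then switched to serum-free induction medium. Chemicals (eight half-log concentrations, top 100 uM, 0.5% DMSO) were applied for 48 h. Lysates underwent qRT-PCR for CDKN1A with housekeeping normalization.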

[11] = target: Bile acid receptor (Homo sapiens) (UniProt Q96RI1); assay: OT_FXR_FXRSRC1_1440: Odyssey Thera (OT) 24-hour HEK293T Protein-Complementation Assay for Farnesoid X receptor/SRC-1 Co-activator (AID 2283384; active = hit-call score of the fitted dose curve at least 0.9, where 1 is the maximum)
Outline: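 Cell-based binding reporter: interaction of FXR with SRC-1 brings reporter fragments together, giving a fluorescence signal read 24 h after dosing of HEK293T cells.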

[12] = CEETOX_H295R_OHPREG: CeeTox H295R High-throughput Steroidogenesis Assay for OH-Pregnenolone (OHPREG) (AID 2283434); settings: actives raise or lower the signal
Outline: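 H295R cells pre-stimulated 48 h with 10 uM forskolin, then exposed 48 h to chemical in 0.1% DMSO. 17alpha-hydroxypregnenolone in medium quantified by MTBE extraction and HPLC-MS/MS; bidirectional fit versus DMSO, viability checked by MTT.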

[13] = CEETOX_H295R_OHPROG: CeeTox H295R High-throughput Steroidogenesis Assay for OH-Progesterone (OHPROG) (AID 2283435); settings: actives raise or lower the signal;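 as to AC50: human adrenal H295R cells primed 48 h with 10 µM forskolin; 17alpha-hydroxyprogesterone secreted into medium measured by HPLC-MS/MS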
Outline: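 Secreted 17alpha-hydroxyprogesterone is read by tandem MS from media of forskolin-primed H295R cells dosed with chemical for 48 h. Activity is fitted in both directions against DMSO baseline; cytotoxic concentrations are re-tested diluted.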

[14] = CEETOX_H295R_ESTRADIOL: CeeTox H295R High-throughput Steroidogenesis Assay for Estradiol (AID 2283440); settings: actives raise or lower the signal;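 also: estradiol secreted into medium quantified by LC-MS/MS after dansyl derivatisation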
Outline: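 Following OECD 456 with minor changes, H295R cells received 10 uM forskolin for 48 h and then test chemical for 48 h. Hormone output was read by HPLC-MS/MS, with cytotoxic concentrations diluted until MTT viability reached ≥70%.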

[15] = CEETOX_H295R_ESTRONE: CeeTox H295R High-throughput Steroidogenesis Assay for Estrone (AID 2283441); settings: actives raise or lower the signal;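 also: estrone secreted into medium measured by LC-MS/MS after dansyl derivatization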
Outline: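 H295R cells; 48 h forskolin (10 uM) prestimulation; 48 h compound exposure, 0.1% DMSO final. Medium estrone: MTBE extraction, dansyl derivatization, HPLC-MS/MS. Bidirectional fit vs DMSO.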

[16] = CEETOX_H295R_PROG: CeeTox H295R High-throughput Steroidogenesis Assay for Progesterone (PROG) (AID 2283442); settings: actives raise or lower the signal;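 as to AC50: human H295R adrenal cells primed with 10 µM forskolin before dosing; progesterone secreted into medium by H295R cells measured by HPLC-MS/MS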
Outline: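 Adrenal H295R line, forskolin-stimulated (10 uM, 48 h) before dosing. 48 h exposure, 0.1% DMSO vehicle. Secreted progesterone by reverse-phase HPLC with ESI+ MS/MS quantification; DMSO-normalised bidirectional curve fit.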

[17] = CEETOX_H295R_11DCORT: CeeTox H295R High-throughput Steroidogenesis Assay for 11-Deoxycortisol (11DCORT) (AID 2283432); settings: actives raise or lower the signal;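 as to AC50: human adrenal H295R cells prestimulated with 10 µM forskolin for 48 h; 11-deoxycortisol secreted into the medium measured by LC-MS/MS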
Outline: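 Steroidogenesis in human H295R cells: 48 h chemical exposure after forskolin priming, 11-deoxycortisol measured by LC-MS/MS.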

[18] = CEETOX_H295R_ANDR: CeeTox H295R High-throughput Steroidogenesis Assay for Androstenedione (ANDR) (AID 2283436); settings: actives raise or lower the signal;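 also: human H295R adrenal cells exposed for 48 h with androstenedione measured in medium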
Outline: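 H295R cells, following OECD 456 with minor changes, exposed to chemicals for 48 h. Androstenedione in the medium was quantified by HPLC-MS/MS after MTBE extraction. Fitting was bidirectional versus DMSO; chemicals were diluted until MTT viability was ≥70%.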

[19] = CEETOX_H295R_CORTISOL: CeeTox H295R High-throughput Steroidogenesis Assay for Cortisol (AID 2283438); settings: actives raise or lower the signal;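 also: cortisol secreted into medium quantified by LC-MS/MS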
Outline: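 Human adrenocortical H295R cells (passage ≤10) received test chemicals for 48 h after forskolin priming. Secreted cortisol was measured by LC-MS/MS.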

[20] = CEETOX_H295R_DOC: CeeTox H295R High-throughput Steroidogenesis Assay for DOC (AID 2283439); settings: actives raise or lower the signal
Outline: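 Secreted DOC was quantified from H295R media by HPLC-MS/MS after 48 h chemical exposure following 48 h forskolin (10 uM) prestimulation. Values were fitted in both directions relative to DMSO, the negative control and baseline.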

Measured: AC50

Fatty acid synthase (Homo sapiens), sequence (P49327 whole entry, looked up): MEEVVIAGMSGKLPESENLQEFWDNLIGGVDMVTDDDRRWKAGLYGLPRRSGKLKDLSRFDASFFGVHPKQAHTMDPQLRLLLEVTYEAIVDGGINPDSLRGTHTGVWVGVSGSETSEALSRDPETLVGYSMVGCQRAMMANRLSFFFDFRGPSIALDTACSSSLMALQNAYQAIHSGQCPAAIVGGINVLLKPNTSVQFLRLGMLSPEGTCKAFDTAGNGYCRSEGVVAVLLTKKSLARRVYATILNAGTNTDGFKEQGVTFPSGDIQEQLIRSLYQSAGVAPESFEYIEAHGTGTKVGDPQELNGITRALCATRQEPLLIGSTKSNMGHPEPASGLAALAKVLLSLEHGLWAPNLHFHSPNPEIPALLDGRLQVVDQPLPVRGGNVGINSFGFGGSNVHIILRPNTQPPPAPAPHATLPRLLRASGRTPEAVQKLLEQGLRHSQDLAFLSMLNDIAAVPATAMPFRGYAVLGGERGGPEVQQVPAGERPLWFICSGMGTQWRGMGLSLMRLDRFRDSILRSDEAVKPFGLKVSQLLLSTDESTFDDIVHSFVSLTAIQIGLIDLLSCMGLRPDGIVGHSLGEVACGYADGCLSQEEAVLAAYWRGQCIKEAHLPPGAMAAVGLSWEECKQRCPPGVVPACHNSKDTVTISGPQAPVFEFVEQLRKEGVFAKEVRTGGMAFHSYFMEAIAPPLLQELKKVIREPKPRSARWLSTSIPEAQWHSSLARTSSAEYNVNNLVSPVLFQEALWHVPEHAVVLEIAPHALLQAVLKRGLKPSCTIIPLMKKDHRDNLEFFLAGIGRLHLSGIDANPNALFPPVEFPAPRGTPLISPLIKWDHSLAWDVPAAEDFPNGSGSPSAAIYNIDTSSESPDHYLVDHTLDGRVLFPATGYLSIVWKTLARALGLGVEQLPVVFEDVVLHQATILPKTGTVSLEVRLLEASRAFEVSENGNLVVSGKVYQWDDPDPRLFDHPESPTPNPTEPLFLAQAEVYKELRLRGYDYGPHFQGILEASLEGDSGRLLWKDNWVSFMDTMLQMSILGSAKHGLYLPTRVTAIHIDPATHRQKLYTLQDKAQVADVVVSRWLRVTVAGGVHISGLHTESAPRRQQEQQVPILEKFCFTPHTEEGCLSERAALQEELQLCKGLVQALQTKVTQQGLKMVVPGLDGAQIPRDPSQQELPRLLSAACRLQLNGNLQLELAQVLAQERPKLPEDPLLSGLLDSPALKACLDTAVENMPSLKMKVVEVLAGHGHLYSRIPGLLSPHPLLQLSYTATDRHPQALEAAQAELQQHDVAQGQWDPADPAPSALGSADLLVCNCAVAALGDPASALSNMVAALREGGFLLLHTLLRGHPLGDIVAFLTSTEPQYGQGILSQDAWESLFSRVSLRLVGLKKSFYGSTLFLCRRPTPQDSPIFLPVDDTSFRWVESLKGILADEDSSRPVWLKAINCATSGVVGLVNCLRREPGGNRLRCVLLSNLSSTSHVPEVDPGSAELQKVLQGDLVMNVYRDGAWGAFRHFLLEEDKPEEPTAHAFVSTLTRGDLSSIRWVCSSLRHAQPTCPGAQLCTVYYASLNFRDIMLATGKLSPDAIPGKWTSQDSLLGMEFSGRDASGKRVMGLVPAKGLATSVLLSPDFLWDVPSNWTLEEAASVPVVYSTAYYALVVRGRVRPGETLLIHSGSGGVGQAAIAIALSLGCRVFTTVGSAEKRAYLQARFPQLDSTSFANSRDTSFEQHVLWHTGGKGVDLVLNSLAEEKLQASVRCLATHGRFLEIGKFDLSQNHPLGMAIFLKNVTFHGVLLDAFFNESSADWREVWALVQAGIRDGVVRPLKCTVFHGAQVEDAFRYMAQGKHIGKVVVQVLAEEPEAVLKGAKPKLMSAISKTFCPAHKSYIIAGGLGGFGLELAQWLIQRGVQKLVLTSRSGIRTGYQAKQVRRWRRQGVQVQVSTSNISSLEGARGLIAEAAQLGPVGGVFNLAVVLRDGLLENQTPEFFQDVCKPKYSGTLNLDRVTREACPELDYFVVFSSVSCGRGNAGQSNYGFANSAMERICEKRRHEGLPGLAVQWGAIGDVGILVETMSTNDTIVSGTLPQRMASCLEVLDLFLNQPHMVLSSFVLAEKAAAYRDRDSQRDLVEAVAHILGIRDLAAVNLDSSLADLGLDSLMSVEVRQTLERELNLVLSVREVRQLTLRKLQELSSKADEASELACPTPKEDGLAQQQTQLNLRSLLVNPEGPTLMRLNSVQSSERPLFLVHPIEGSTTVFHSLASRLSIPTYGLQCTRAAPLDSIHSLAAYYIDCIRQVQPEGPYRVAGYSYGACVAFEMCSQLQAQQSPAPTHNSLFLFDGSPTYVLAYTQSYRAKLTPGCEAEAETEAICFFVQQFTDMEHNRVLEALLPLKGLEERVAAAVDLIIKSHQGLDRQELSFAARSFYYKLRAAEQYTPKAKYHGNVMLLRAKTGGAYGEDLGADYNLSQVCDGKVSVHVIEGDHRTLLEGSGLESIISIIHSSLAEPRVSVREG
Retinoic acid receptor RXR-alpha (Homo sapiens), sequence (P19793 whole entry, looked up, the tested form may be a part): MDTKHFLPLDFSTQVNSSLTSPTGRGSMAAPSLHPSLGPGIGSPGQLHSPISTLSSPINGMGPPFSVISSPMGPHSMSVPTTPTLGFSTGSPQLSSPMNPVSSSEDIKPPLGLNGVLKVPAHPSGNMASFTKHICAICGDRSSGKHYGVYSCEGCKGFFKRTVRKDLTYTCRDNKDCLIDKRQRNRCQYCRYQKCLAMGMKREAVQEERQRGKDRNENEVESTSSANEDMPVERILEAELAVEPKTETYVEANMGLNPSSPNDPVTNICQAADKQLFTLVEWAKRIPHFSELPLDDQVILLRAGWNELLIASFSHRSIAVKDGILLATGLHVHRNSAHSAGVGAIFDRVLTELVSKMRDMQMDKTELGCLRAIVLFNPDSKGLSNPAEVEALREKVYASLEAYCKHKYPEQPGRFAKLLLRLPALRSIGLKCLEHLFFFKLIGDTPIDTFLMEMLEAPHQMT
Peroxisome proliferator-activated receptor gamma (Homo sapiens), sequence (P37231 whole entry, looked up, the tested form may be a part): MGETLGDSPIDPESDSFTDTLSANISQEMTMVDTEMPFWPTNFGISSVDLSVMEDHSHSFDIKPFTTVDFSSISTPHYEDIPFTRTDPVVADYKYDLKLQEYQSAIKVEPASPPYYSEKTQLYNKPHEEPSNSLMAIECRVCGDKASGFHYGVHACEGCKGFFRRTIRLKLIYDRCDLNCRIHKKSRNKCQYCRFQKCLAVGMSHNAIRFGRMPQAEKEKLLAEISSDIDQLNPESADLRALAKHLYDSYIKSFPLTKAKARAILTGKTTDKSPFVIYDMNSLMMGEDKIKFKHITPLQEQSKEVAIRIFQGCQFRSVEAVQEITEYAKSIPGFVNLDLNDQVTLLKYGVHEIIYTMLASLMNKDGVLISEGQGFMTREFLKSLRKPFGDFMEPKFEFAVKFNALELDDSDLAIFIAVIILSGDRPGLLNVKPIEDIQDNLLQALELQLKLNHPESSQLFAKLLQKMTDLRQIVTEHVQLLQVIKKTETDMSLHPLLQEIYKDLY
Bile acid receptor (Homo sapiens), sequence (Q96RI1 whole entry, looked up, the tested form may be a part): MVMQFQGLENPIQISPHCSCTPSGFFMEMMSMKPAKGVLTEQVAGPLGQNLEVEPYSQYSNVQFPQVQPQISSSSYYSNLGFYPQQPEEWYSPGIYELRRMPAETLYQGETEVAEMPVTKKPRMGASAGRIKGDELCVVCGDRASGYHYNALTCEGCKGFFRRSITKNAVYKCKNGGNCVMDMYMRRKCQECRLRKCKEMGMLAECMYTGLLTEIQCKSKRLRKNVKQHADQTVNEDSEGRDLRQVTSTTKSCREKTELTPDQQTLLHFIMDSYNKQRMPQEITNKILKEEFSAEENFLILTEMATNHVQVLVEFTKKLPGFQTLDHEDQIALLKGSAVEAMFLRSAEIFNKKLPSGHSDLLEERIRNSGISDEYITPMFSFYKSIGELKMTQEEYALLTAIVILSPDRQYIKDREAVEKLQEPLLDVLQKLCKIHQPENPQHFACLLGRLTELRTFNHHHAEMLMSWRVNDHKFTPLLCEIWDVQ

c1ccc(C(O[C@@H]2CCCN(CCc3ccc4c(c3)OCO4)C2)c2ccccc2)cc1
active: [1] 89 µM | [2] 77.7 µM and 81.9 µM | [4] 50 µM | [5] 79.9 µM | [7] 50 µM | [8] 69.7 µM
inactive: [1] | [3] | [6]

Cn1cc[nH]c1=S
inactive: [1] | [2] | [3] | [9] | [4] | [5] | [6] | [10] | [7] | [8]

CCOc1ccc2[nH]cc(C(=O)NCc3ccccc3)c(=O)c2n1
active: [13] 68.1 µM
inactive: [11] | [2] | [3] | [12] | [14] | [15] | [16] | [4] | [5] | [6] | [7] | [8]

COc1cc2c(c(OC)c1OC)-c1ccc(OC)c(=O)cc1[C@@H](NC(C)=O)CC2
active: [11] 0.03 µM | [1] 8.86 µM | [2] 10.6 µM | [4] 0.0799 µM | [5] 0.0575 µM | [7] 0.0178 µM | [8] 0.0772 µM
inactive: [1] | [2] | [3] | [17] | [12] | [13] | [18] | [19] | [20] | [14] | [15] | [16] | [6]

NC(=O)N1c2ccccc2C=Cc2ccccc21
inactive: [2] | [3] | [4] | [5] | [10] | [7] | [8]

CCCCN1C(=O)[C@@H]([C@H](O)C2CCCCC2)NC(=O)C12CCN(Cc1ccc(Oc3ccc(C(=O)O)cc3)cc1)CC2
active: [5] 1.32 µM | [7] 50 µM | [8] 2.04 µM
inactive: [1] | [2] | [3] | [4]

C=CCc1cc(S(=O)(=O)c2ccc(O)c(CC=C)c2)ccc1O
inactive: [3] | [18] | [14] | [15] | [4] | [10]
active: [17] 6.4 µM | [12] 12.4 µM | [13] 0.165 µM | [19] 5.57 µM | [20] 0.673 µM | [16] 0.351 µM | [5] 81.4 µM | [7] 88.2 µM | [8] 71.6 µM

CC1(C)C(=O)N(Cl)C(=O)N1Cl
inactive: [1] | [2] | [3] | [4] | [5] | [6] | [7] | [8]

O=C(O)CO
inactive: [2] | [3] | [9]

CCc1cccc(CC)c1N
inactive: [1] | [2] | [4] | [5] | [6] | [10] | [7] | [8]

O=C1CN(N=Cc2ccc([N+](=O)[O-])o2)C(=O)N1
inactive: [3] | [4] | [5] | [6] | [7] | [8]

c1ccc2ncccc2c1
inactive: [1] | [2] | [3] | [4] | [5] | [6] | [7] | [8]

CC(C)CCCCCCOC(=O)C1CCCCC1C(=O)OCCCCCCC(C)C (stereo not drawn)
inactive: [1] | [2] | [3] | [4] | [5] | [6] | [7] | [8]

COCc1nnc(-c2ccc[n+]([O-])c2)n1-c1c(Cl)c(Cl)cc2[nH]c(=O)c(=O)[nH]c12
inactive: [1] | [2] | [3] | [4] | [5] | [6] | [7] | [8]

O=C(O)c1cccc(C[C@@H]2COc3ccc(OCc4nc5cc(F)ccc5s4)cc3[C@@H]2O)c1
inactive: [1] | [2] | [4] | [6] | [7]
active: [5] 85.5 µM | [8] 50 µM

OCCNCCO
active: [5] 9.92 µM | [8] 50 µM
inactive: [1] | [2] | [4] | [6] | [10] | [7]

C=CN1CCCC1=O
inactive: [1] | [2] | [3] | [9] | [4] | [5] | [6] | [7] | [8]

COS(C)(=O)=O
inactive: [1] | [2] | [3] | [4] | [5] | [6] | [7] | [8]

O=C(NO)C1(NS(=O)(=O)c2ccc(Oc3ccc(F)cc3)cc2)CCOCC1
active: [5] 50 µM | [10] 85.1 µM | [8] 85.5 µM
inactive: [1] | [3] | [9] | [4] | [6] | [7]

CC(C)C(=O)Nc1ccc([N+](=O)[O-])c(C(F)(F)F)c1
inactive: [1] | [3] | [6]
active: [4] 67 µM | [5] 37 µM | [7] 12.4 µM | [8] 62.1 µM
